# From PubChem BioAssay (NCI)
# This is part of a sample that, as a whole, favours compounds with a hit. Of some 83,000 tested, about 20% had one in any assay.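 Cell lines were cultured in 96-well plates, exposed to a single compound concentration, and assessed for percent growth 48 hours later.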 Unmarked numbers belong to inactive results. The source made the active and inactive calls. Rule for the calls: active = growth percent below 10; inactive = the rest.
# Test system: SF-295 CNS
# Assay: NCI-60 one-dose screen, 48 h (100 = growth as untreated, 0 = no growth, -100 = all killed)
# Details: 10 µM unless noted
row,Structure (SMILES),growth
1,CCN(CC)c1nc(SCC(=O)Nc2nc3ccc(C)cc3s2)nc(-c2ccccc2)c1C#N,92.9%
2,Cn1cc(-c2csc(-c3cccc(F)c3)n2)c2cccnc21,-51.9% [100 µM] (active)
3,CCN1CCN(c2cc(C)nc(NCc3cc(Nc4ccnc5cc(Cl)ccc45)ccc3F)n2)CC1,31%
4,CSc1n(Cc2ccc3ccccc3c2)c(C)c[n+]1Cc1ccc2ccccc2c1,-23.3% (active)
5,NC(=N\N=C/c1cccc([N+](=O)[O-])c1)/C(N)=N\N=C/c1cccc([N+](=O)[O-])c1,92.9%
6,COc1ccc(-c2csc(C3=C(O)CN(C(C)C)C3=N)n2)cc1OC,113%
7,COc1ccc(-c2ccc3c(c2)sc2nc(-c4ccc(F)cc4)cn23)cc1,32.5%
8,Cc1ccc(S(=O)(=O)NCC[C@@H]2C[C@H]2c2cc3ccccc3s2)cc1,103%
9,Cc1cccc(NC(=O)CSc2nc3ccccc3[nH]2)c1,105%
10,C[n+]1cc2cc(C(N)=O)[nH]c3c(=N)c(Cl)c(N)c1c23,74.1%
11,CCN(CC)CCCNc1ccc(Nc2ccc(OC)cc2)cc1,120%
12,O=C1C=C[C@]2(C[C@@H](c3cccc(C(F)(F)F)c3)O[C@@H](c3cccc(C(F)(F)F)c3)O2)O1,46.1%
13,Cc1nc2c(c(N3CCCc4ccccc43)n1)CCC2,9.59% (active)
14,Cc1cc(Cl)nc(NCc2cc(Nc3ccnc4cc(Cl)ccc34)ccc2F)n1,69.5%
15,COc1ccc(NC(=O)CSc2nnc(-c3cc(-c4ccc(S(N)(=O)=O)cc4)nc4ccccc34)n2-c2ccccc2)cc1,94.5%
16,COc1ccc(-c2nc3ccc4[nH]ncc4c3c3c2CCCC3)cc1B(O)O,56.3%
17,CC/C=C\C[C@H](O)C/C=C1/C(=O)C=C[C@@H]1C/C=C\CCCCO,10.6%
18,O=C(/C=C/c1c(Cl)nc2sccn12)c1nccs1,110%
19,O=c1[nH]ccc2nc(N3CCC(O)CC3)nc(Nc3ccc(N4CCOCC4)cc3)c12,108%

row,Structure (SMILES),growth
1,COc1ccc2c(c1)CCCN2c1c2ccccc2nc2ccccc12,8.45% (active)
2,COc1ccc(N=C(c2ccccc2)C2C(=O)c3ccccc3C2=O)cc1,67.2%
3,Cc1c(O)cc(-c2cnc(N/N=C\c3ccc(Cl)cc3)s2)c(O)c1C,99.9%
4,NS(=O)(=O)c1ccc(-n2nc(C(=O)N/N=C\c3ccc(F)cc3)cc2-c2ccc(Cl)cc2)cc1,97%
5,CCN1CCN(c2nc(C)cc(NCc3cc(Nc4ccnc5cc(Cl)ccc45)ccc3F)n2)CC1,-55% (active)
6,COc1ccc2[nH]c(O)c(/C=c3/cc4c(c(-c5ccc(F)c(OC)c5)n3)=Nc3ccccc3-4)c2c1,104%
7,CCCCCS(=O)(=O)Nc1ccc(C(=O)O)cc1,110%
8,CN(C)CC1C(=O)O[C@H]2[C@H]1CC/C(COC(=O)c1cc3ccccc3[nH]1)=C\CC[C@@]1(C)O[C@@H]21 (some centres undefined),32.4%
9,N#CC1=C(c2ccc(Br)cc2)NC(SCC(=O)c2ccc(Br)cc2)NC1=O (centres undefined),101%
10,O=c1c2c3c(sc2n2c(-c4cn(-c5ccccc5)nc4-c4ccc(Cl)cc4)nnc2n1Cc1ccccc1)CCCC3,98.5%
11,COc1cc(/C=C/C(=O)c2cccc(-n3cc(-c4ccccc4)[nH]c3=O)c2)ccc1O,65.7%
12,CCCCCCCCCOc1c(OC)cc(C2CC(=O)Nc3c2c(C)nn3-c2nc3ccccc3[nH]2)cc1OC (centres undefined),-59.1% (active)
13,Cc1ccc2c(c1)Sc1c(ccc3ccccc13)N2,69.8%
14,CC(C)(C)C(CCc1ccc(Cl)cc1)N1CCN(C2CCCCC2)CC1 (centres undefined),72.6%
15,COc1ccc(C2=NN(C(=O)c3cc(OC)c(OC)c(OC)c3)C(c3ccc(Cl)cc3)C2)cc1OC (centres undefined),-4.6% (active)
16,Cc1cc(NCc2cc(Nc3ccnc4cc(Cl)ccc34)ccc2F)nc(N2CCSCC2)n1,-57.3% (active)
17,N#Cc1c(-c2cccc(Cl)c2)cc(-c2cccc(F)c2)[nH]c1=O,91.2%
18,O=C(CSc1nnc(-c2ccc(NC(=O)c3cccnc3)cc2)o1)N[C@@H](Cc1ccc(O)cc1)C(=O)O,108%

# Test system: SF-539 CNS
# Assay: as above
# Details: 10 µM unless noted
row,Structure (SMILES),growth
1,CCN(CC)c1nc(SCC(=O)Nc2nc3ccc(C)cc3s2)nc(-c2ccccc2)c1C#N,89.2%
2,Cn1cc(-c2csc(-c3cccc(F)c3)n2)c2cccnc21,-74.9% [100 µM] (active)
3,CCN1CCN(c2cc(C)nc(NCc3cc(Nc4ccnc5cc(Cl)ccc45)ccc3F)n2)CC1,55.7%
4,CSc1n(Cc2ccc3ccccc3c2)c(C)c[n+]1Cc1ccc2ccccc2c1,8.44% (active)
5,NC(=N\N=C/c1cccc([N+](=O)[O-])c1)/C(N)=N\N=C/c1cccc([N+](=O)[O-])c1,89.1%
6,COc1ccc(-c2csc(C3=C(O)CN(C(C)C)C3=N)n2)cc1OC,88.9%
7,COc1ccc(-c2ccc3c(c2)sc2nc(-c4ccc(F)cc4)cn23)cc1,100%
8,Cc1ccc(S(=O)(=O)NCC[C@@H]2C[C@H]2c2cc3ccccc3s2)cc1,98.3%
9,Cc1cccc(NC(=O)CSc2nc3ccccc3[nH]2)c1,98.1%
10,C[n+]1cc2cc(C(N)=O)[nH]c3c(=N)c(Cl)c(N)c1c23,90.6%
11,CCN(CC)CCCNc1ccc(Nc2ccc(OC)cc2)cc1,98.6%
12,O=C1C=C[C@]2(C[C@@H](c3cccc(C(F)(F)F)c3)O[C@@H](c3cccc(C(F)(F)F)c3)O2)O1,-69.6% (active)
13,Cc1nc2c(c(N3CCCc4ccccc43)n1)CCC2,1.1% (active)
14,Cc1cc(Cl)nc(NCc2cc(Nc3ccnc4cc(Cl)ccc34)ccc2F)n1,70.5%
15,COc1ccc(NC(=O)CSc2nnc(-c3cc(-c4ccc(S(N)(=O)=O)cc4)nc4ccccc34)n2-c2ccccc2)cc1,78.4%
16,COc1ccc(-c2nc3ccc4[nH]ncc4c3c3c2CCCC3)cc1B(O)O,52.8%
17,CC/C=C\C[C@H](O)C/C=C1/C(=O)C=C[C@@H]1C/C=C\CCCCO,14.5%
18,O=C(/C=C/c1c(Cl)nc2sccn12)c1nccs1,106%
19,O=c1[nH]ccc2nc(N3CCC(O)CC3)nc(Nc3ccc(N4CCOCC4)cc3)c12,28.7%

row,Structure (SMILES),growth
1,COc1ccc2c(c1)CCCN2c1c2ccccc2nc2ccccc12,-26.4% (active)
2,COc1ccc(N=C(c2ccccc2)C2C(=O)c3ccccc3C2=O)cc1,72.3%
3,Cc1c(O)cc(-c2cnc(N/N=C\c3ccc(Cl)cc3)s2)c(O)c1C,78.8%
4,NS(=O)(=O)c1ccc(-n2nc(C(=O)N/N=C\c3ccc(F)cc3)cc2-c2ccc(Cl)cc2)cc1,88.1%
5,CCN1CCN(c2nc(C)cc(NCc3cc(Nc4ccnc5cc(Cl)ccc45)ccc3F)n2)CC1,-81% (active)
6,COc1ccc2[nH]c(O)c(/C=c3/cc4c(c(-c5ccc(F)c(OC)c5)n3)=Nc3ccccc3-4)c2c1,64.3%
7,CCCCCS(=O)(=O)Nc1ccc(C(=O)O)cc1,102%
8,CN(C)CC1C(=O)O[C@H]2[C@H]1CC/C(COC(=O)c1cc3ccccc3[nH]1)=C\CC[C@@]1(C)O[C@@H]21 (some centres undefined),-37.7% (active)
9,N#CC1=C(c2ccc(Br)cc2)NC(SCC(=O)c2ccc(Br)cc2)NC1=O (centres undefined),96.2%
10,O=c1c2c3c(sc2n2c(-c4cn(-c5ccccc5)nc4-c4ccc(Cl)cc4)nnc2n1Cc1ccccc1)CCCC3,90.3%
11,COc1cc(/C=C/C(=O)c2cccc(-n3cc(-c4ccccc4)[nH]c3=O)c2)ccc1O,85.7%
12,CCCCCCCCCOc1c(OC)cc(C2CC(=O)Nc3c2c(C)nn3-c2nc3ccccc3[nH]2)cc1OC (centres undefined),-86.3% (active)
13,Cc1ccc2c(c1)Sc1c(ccc3ccccc13)N2,47.5%
14,CC(C)(C)C(CCc1ccc(Cl)cc1)N1CCN(C2CCCCC2)CC1 (centres undefined),81.2%
15,COc1ccc(C2=NN(C(=O)c3cc(OC)c(OC)c(OC)c3)C(c3ccc(Cl)cc3)C2)cc1OC (centres undefined),-3.19% (active)
16,Cc1cc(NCc2cc(Nc3ccnc4cc(Cl)ccc34)ccc2F)nc(N2CCSCC2)n1,-72.2% (active)
17,N#Cc1c(-c2cccc(Cl)c2)cc(-c2cccc(F)c2)[nH]c1=O,94.3%
18,O=C(CSc1nnc(-c2ccc(NC(=O)c3cccnc3)cc2)o1)N[C@@H](Cc1ccc(O)cc1)C(=O)O,102%
